Experimental data reported in PubChem BioAssay (NCI).
This is part of a sample that, as a whole, favours compounds with a hit. Of some 83,000 tested, about 20% had one in any assay.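 48-hour exposure, single concentration, 96-well plates; percent growth endpoint where 0 means no net growth. Active: below 10.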 Values without a mark were called inactive. Activity calls are given as the source filed them.

Columns and labels:
Experiment in all cases: NCI-60 one-dose screen, 48 h (100 = growth as untreated, 0 = no growth, -100 = all killed)
Conditions in all cases: 10 µM unless noted
HCT-15 colon = test system: HCT-15 colon
HT29 colon = test system: HT29 colon
SNB-75 CNS = test system: SNB-75 CNS
SNB-19 CNS = test system: SNB-19 CNS
U251 CNS = test system: U251 CNS
PC-3 prostate = test system: PC-3 prostate
SK-MEL-5 melanoma = test system: SK-MEL-5 melanoma
UACC-62 melanoma = test system: UACC-62 melanoma
LOX IMVI melanoma = test system: LOX IMVI melanoma
SK-MEL-28 melanoma = test system: SK-MEL-28 melanoma

Compound	growth (HCT-15 colon)	growth (HT29 colon)	growth (SNB-75 CNS)	growth (SNB-19 CNS)	growth (U251 CNS)	growth (PC-3 prostate)	growth (SK-MEL-5 melanoma)	growth (UACC-62 melanoma)	growth (LOX IMVI melanoma)	growth (SK-MEL-28 melanoma)
Cc1ccc(C2CC(c3ccc(Nc4nc(NCCO)nc(NCCO)n4)cc3)=NN2c2ccc(Cl)cc2)cc1 (stereo not given)	47%	30.5%	28.5%	75.5%	36.3%	33.5%	74.8%	81.2%	40.9%	48.4%
O=S(=O)(O)c1ccc(N=NSc2ccc3ccccc3c2)cc1	104%	93.8%	113%	105%	96.9%	81.3%	100%	102%	86.8%	106%
CCCS(=O)(=O)Nc1ccc(F)c(C(=O)c2c[nH]c3ncc(-c4ccc(OCCCC5CCCCN5)nc4)cc23)c1F (stereo not given)	102%	2.79% (active)	19.4%	77.5%	61.2%	53%	44.7%	-22% (active)	32.8%	-1.65% (active)
CC(C)NS(=O)(=O)c1cccc(-c2ccc3c4c(n(CCCN(C)C)c(=O)c3c2)-c2ccccc2C4=O)c1	67.9%	-16.2% (active)	88.9%	110%	56%	99.8%	94.1%	106%	100%	99.5%
CN1CCN(/C=C2\CC(C(=O)NCc3ccc(Cl)cc3Cl)NC2=O)CC1 (stereo not given)	108%	99%	106%	100%	100%	90.9%	95.8%	96.6%	100%	110%
O=C1CC23OC4ON=C(Br)C4C2C(O)c2ccccc2N13 (stereo not given)	99%	90.5%	79.9%	105%	110%	94.4%	111%	94.3%	88.8%	114%
N#Cc1ccc(N2Cc3cc(Cl)ccc3OC3=C2C(=O)N(Cc2ccc(F)cc2)C3=O)cc1	-54.9% (active)	-59.1% (active)	-3.4% (active)	57.8%	-61.1% (active)	11.8%	-33.1% (active)	-41.1% (active)	-93% (active)	-64.1% (active)
CCOC(=O)/C=C1\SC(=Nc2ccc(C#N)cc2)N(CCN2C(=O)/C(=C/C(=O)OCC)SC2=Nc2ccc(C#N)cc2)C1=O	2.58% (active)	15.7%	53.6%	28.2%	-7.96% (active)	39.6%	58.8%	33.6%	0.0355% (active)	97%
Nc1c(C(=O)Nc2ccccn2)sc2nc3c(cc12)CCCCCC3	20.2%	3.49% (active)	-1.5% (active)	22.3%	16%	20.9%	9.47% (active)	24.8%	36.2%	51.2%
O=C1C(=O)c2c(nc3ccc(Br)cn23)-c2ccccc21	-75.7% (active)	-29.1% (active)	-95.3% (active)	-86.4% (active)	-100% (active)	-63.4% (active)	-97.6% (active)	-87.6% (active)	-76.6% (active)	-60% (active)
C=C(C)[C@@H]1CC[C@]2(C(=O)O)CC[C@]3(C)[C@H](CC[C@@H]4[C@@]5(C)C[C@@H](CC#Cc6ccccc6)C(=O)C(C)(C)[C@@H]5CC[C@]43C)[C@@H]12	18.8%	23.9%	65.1%	46.3%	27.8%	35.3%	32%	42.4%	45.1%	45.1%
Nc1ccccc1NS(=O)(=O)c1ccc(Cl)cc1	102%	91.7%	81.8%	96.6%	101%	91.5%	94.4%	91.4%	92.1%	96.8%
COC(=O)CCc1n(Cc2ccc3ccccc3c2)c2ccccc2[n+]1Cc1ccc2ccccc2c1	79.1%	-25.5% (active)	-8.15% (active)	16%	8.5% (active)	6.6% (active)	-92.9% (active)	-54% (active)	-59.3% (active)	4.8% (active)
O=C(Nc1nc2ccc(C(F)(F)F)cc2s1)c1cc(Cl)ccc1O	7.56% (active)	-18% (active)	16.8%	20.5%	8.44% (active)	7.15% (active)	-46.1% (active)	13.3%	5.71% (active)	26.6%
Nc1c(C(=O)Nc2ccccc2Cl)sc2nc3c(cc12)CN(Cc1ccccc1)CC3	95.7%	101%	113%	109%	114%	104%	97.7%	101%	99.7%	102%
COc1ccc(-c2cc(-c3nnc(SCC(=O)Nc4ccc(C(C)=O)cc4)o3)c3ccccc3n2)cc1	23.3%	38.9%	-5.55% (active)	13.8%	-68.6% (active)	6.81% (active)	5.12% (active)	25.8%	4.15% (active)	42.7%
COc1ccc(Sc2[nH]c(C(C)=O)c3ccccc23)cc1	53.9%	47.6%	48.1%	67.1%	76%	52.1%	45.1%	47.1%	71.9%	84.1%
CC(C)C[C@H](C(=O)O)N(C)C(=O)[C@@H]1CCCN1C(=O)[C@H](C)OC(=O)[C@H](CCC(N)=O)NC(=O)[C@@H]1CCC(=O)N1	95.9%	104%	84.3%	102%	-37% (active)	96.6%	95.6%	102%	104%	103%
COc1ccc(-c2cc(C(=O)N3N=C(c4ccc(N)cc4)CC3c3ccc(OC)cc3)c3cc(OC)ccc3n2)cc1 (stereo not given)	22.2%	26.5%	70.3%	58.1%	48.7%	42.5%	67.3%	40.4%	41.3%	64.4%
